Assay outcomes deposited in PubChem BioAssay by National Center for Advancing Translational Sciences (NCATS).
HCMV inh – human cytomegalovirus inhibition. HFF cells, HCMV-luciferase reporter, 72 h; active compounds read low. activity change, negative = inhibition, % at 57.5 µM. 4.5% of 410,000 active. AID 1259415; in the data active means activity change below about -60%; inconclusive means no clear call, values can overlap the other calls; inactive means above about -39%; further: on the % scale 0 is the no-effect control and ±100 the full control effect
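Steps: HFFs plated, 16 h 37C; compounds added; HCMV-luciferase added to MOI 1 PFU/cell; 72 h 37C; OneGlo reagent, 5 min room temperature; luminescence read, normalized to controls.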
HCV inh – HCV inhibition. Huh7.5.1 HCVcc-Cre infection, luciferase reporter, 44 h. 3.4% of 340,000 active. Potency, µM (top dose mostly 41.8 µM), for the others: at the top dose activity change, negative = inhibition, actives largely listed as inhibitors; active means well fitted inhibition curve with a large enough effect; inconclusive means small, poorly fitted or top-dose-only effect, or another doubt; inactive means no such curve, though single readings can be large or run the other way; further: potency means the concentration at half of the fitted maximal effect; on the % scale 0 is the no-effect control and ±100 the full control effect
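After 44 h co-culture of compound, cells and HCVcc-Cre (~0.5 moi), substrate is added for 15 min at room temperature and luciferase measured over 15 sec. Cells were seeded at 1,000/well and pre-cultured 4 h.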
SARS PLP yeast – SARS-CoV PLP inhibition in yeast; S. cerevisiae expressing SARS-CoV PLpro, growth rescue; Potency, µM (series often up to 32.9 µM), without a hit: top-dose activity, positive = growth rescue, most hits filed as activators; 0.19% of 330,000 active; calls by dose curve; further: potency means the concentration at half of the fitted maximal effect; 0% is about no effect; nearly all actives have a fitted effect of over 55% in size
FMDV inh – blocks foot and mouth disease virus; Potency, µM (series often up to 57.9 µM), for inactives: at the top dose activity change, negative = inhibition, usual class: inhibitors; 1.2% of 410,000 active; FMDV antiviral cell-based qHTS; calls by dose curve; tested in HEK293T cells; further: read-out not given here; potency means the concentration at half of the fitted maximal effect; on the % scale 0 is the no-effect control and ±100 the full control effect; nearly all actives have a fitted effect of over 45% in size
Lassa entry inh – blocks Lassa virus binding to or entry into cells. Lassa virus pseudotype entry inhibition, cell reporter. AID 540256. Potency, µM (doses to about 37.9 µM), without a hit: top-dose activity change, negative = inhibition, most hits filed as inhibitors. 1.2% of 300,000 active; calls by dose curve; tested in HEK293 cells; further: potency means the concentration at half of the fitted maximal effect; on the % scale 0 is the no-effect control and ±100 the full control effect; nearly all actives have a fitted effect of over 50% in size
Marburg entry inh – Marburg virus entry inhibition. Marburg virus pseudotyped entry inhibition, cell reporter. Potency, µM (highest dose often 37.8 µM), inactives show at the top dose activity change, negative = inhibition, actives largely listed as inhibitors. 1.8% of 300,000 active. AID 540276; calls by dose curve; tested in HEK293 cells; further: potency means the concentration at half of the fitted maximal effect; on the % scale 0 is the no-effect control and ±100 the full control effect
The depositor's hits bear a star; [ ] = another dose, or the depositor's remark. Rows were chosen to be rich in hits. Some 8% of all compounds tested hit in one or more screens of this group.

What do the screens show for `O=C(Nc1ccc(N2CCN(C(=O)c3ccco3)CC2)cc1)c1ccco1`?
HCMV inh: -31; HCV inh: 5%; SARS PLP yeast: -2%; FMDV inh: 24%; Lassa entry inh: 15%; Marburg entry inh: inconclusive

Results for O=C(COC(=O)c1nc(Cl)c(Cl)c(Cl)c1Cl)NCc1ccccc1 ?
HCMV inh: 8; HCV inh: inconclusive; SARS PLP yeast: 7%; FMDV inh: inconclusive

How did CCc1nn(CC(=O)N2CCN(Cc3ccc4c(c3)OCO4)CC2)c(=O)c2cc3occc3n12 do in these assays?
HCMV inh: -61*; HCV inh: inconclusive; SARS PLP yeast: -11%; FMDV inh: inconclusive; Lassa entry inh: -15%; Marburg entry inh: inconclusive

Results for COc1ccc(C(=O)O/N=C(\N)c2ccccn2)cc1 ?
HCMV inh: inconclusive; HCV inh: 4%; SARS PLP yeast: -12%; FMDV inh: 2µM*; Lassa entry inh: inconclusive; Marburg entry inh: inconclusive

What do the screens show for `CN1/C(=C/C=C/c2n(C)c3cc([N+](=O)[O-])c([N+](=O)[O-])cc3[n+]2C)C(C)(C)c2ccccc21`?
HCMV inh: -67*; FMDV inh: inconclusive

How did O=C(CN1CCCCC1)Nc1ccc(C(F)(F)F)cc1Cl do in these assays?
HCMV inh: -70*; HCV inh: 6%; SARS PLP yeast: 1%; FMDV inh: 7%; Lassa entry inh: 9%; Marburg entry inh: inconclusive

Results for CCOC(=O)CS(=O)(=O)c1nc(-c2ccccc2)cc(C(F)(F)F)n1 ?
HCMV inh: -103*; HCV inh: inconclusive; SARS PLP yeast: -57%; FMDV inh: 22µM*; Lassa entry inh: inconclusive; Marburg entry inh: inconclusive

What do the screens show for `COc1ccc(C(=O)c2c(-c3ccc(OC)cc3)oc3ccccc23)cc1`?
HCMV inh: 14; HCV inh: -56%; SARS PLP yeast: -11%; FMDV inh: 0%

What do the screens show for `O=C1C(=O)N(CCN2CCOCC2)[C@@H](c2ccccn2)/C1=C(\O)c1ccccc1`?
Marburg entry inh: 23%

Results for CC1(C)CC(N2CCN(c3ccccc3)CC2)=CC(=[N+]2CCCC2)C1 ?
HCMV inh: -98*; HCV inh: inconclusive; SARS PLP yeast: -1%; Lassa entry inh: inconclusive; Marburg entry inh: inconclusive

What do the screens show for `Cc1cc(C(=O)OCC(=O)Nc2cc(S(=O)(=O)N(C)C)ccc2Cl)c2ccccc2n1`?
HCMV inh: 28; HCV inh: 12%; SARS PLP yeast: 4%; FMDV inh: -21%; Lassa entry inh: -24%; Marburg entry inh: 13%

What do the screens show for `COc1ccc(/C=C/C(=O)Nc2ccc(Cl)c(Cl)c2)cc1OC`?
HCMV inh: -81*; FMDV inh: inconclusive; Lassa entry inh: -16%[46.1 µM]

What do the screens show for `CCCc1cc(C(=O)Nc2c(C)nn(Cc3c(Cl)cccc3Cl)c2C)no1`?
HCMV inh: -30; FMDV inh: -15%; Lassa entry inh: 4µM*; Marburg entry inh: inconclusive

What do the screens show for `COc1ccc2nc(C)cc(Nc3ccc(N4CCOCC4)cc3)c2c1`?
HCMV inh: -86*; HCV inh: inconclusive; SARS PLP yeast: 0%; Lassa entry inh: -16%; Marburg entry inh: inconclusive

How did COc1ccc(C)cc1NC(=O)C(Sc1nnc(Nc2cc(C)ccc2OC)s1)c1ccccc1 (stereo unspecified) do in these assays?
HCMV inh: inconclusive; HCV inh: 10µM*; SARS PLP yeast: 17%; FMDV inh: 6%; Lassa entry inh: -1%; Marburg entry inh: inconclusive

How did COc1ccccc1C(CNC(=S)NCc1ccccc1)N1CCCC1 (stereo unspecified) do in these assays?
HCMV inh: -72*; HCV inh: -19%; SARS PLP yeast: 1%; FMDV inh: -5%; Lassa entry inh: 0%[46.1 µM]; Marburg entry inh: 5.6µM*

Results for COc1ccc(CN2CCN(C(=O)Cn3nc(C)n4cccc4c3=O)CC2)c(OC)c1OC ?
HCMV inh: 13; HCV inh: -6%; SARS PLP yeast: -5%; FMDV inh: 14%; Lassa entry inh: -11%[46.1 µM]; Marburg entry inh: 7%[46.1 µM]

How did CC1CCCN(C(=O)c2cccc(S(=O)(=O)NCc3ccccc3)c2)C1 (stereo unspecified) do in these assays?
HCMV inh: -1; FMDV inh: 6%

Results for CCc1ccc(C(=O)COC(=O)C(Cc2c[nH]c3ccccc23)NC(=O)c2ccc(CC)cc2)cc1 (stereo unspecified) ?
HCMV inh: inconclusive; FMDV inh: 21%; Lassa entry inh: inconclusive

How did Cc1cc(NCc2ccccc2Cl)n2cnnc2n1 do in these assays?
HCMV inh: inconclusive; FMDV inh: inconclusive; Lassa entry inh: -10%[46.1 µM]; Marburg entry inh: -3%[46.1 µM]

Results for COc1ccc(NC(=O)c2cc3c([nH]c2=O)CC(c2ccccc2)CC3=O)cc1 (stereo unspecified) ?
HCMV inh: 40; FMDV inh: 7%; Lassa entry inh: 22%[46.1 µM]

Results for CC1CCC2C(C)(C)C3CC12CC[C@]3(C)O (stereo partly specified) ?
FMDV inh: -8%

What do the screens show for `Cc1onc(-c2ccccc2)c1C(=O)OCC(=O)Nc1ccc(Cl)cc1`?
HCMV inh: 6; HCV inh: 10µM*; SARS PLP yeast: 1%; FMDV inh: 0%

How did O=C(Nn1c(C2CCC2)nc2ccccc2c1=O)c1cccs1 do in these assays?
HCMV inh: -11; HCV inh: 17%; SARS PLP yeast: 0%; FMDV inh: -9%; Lassa entry inh: 8%[46.1 µM]; Marburg entry inh: -4%[46.1 µM]

What do the screens show for `COc1ccc(CCN2C(=S)NC3CC2(C)Oc2ccc([N+](=O)[O-])cc23)cc1OC` (stereo unspecified)?
HCMV inh: -7; HCV inh: 4.5µM*; SARS PLP yeast: 6%; FMDV inh: 25µM*; Lassa entry inh: inconclusive; Marburg entry inh: inconclusive

What do the screens show for `O=C(CNC(=O)c1ccc(Cl)cc1)OCC(=O)c1ccccc1`?
HCMV inh: -31; HCV inh: 5%; SARS PLP yeast: inconclusive; FMDV inh: -3%; Lassa entry inh: 7%; Marburg entry inh: inconclusive

What do the screens show for `CCSC1(SCC)N=C(N)C2(C#N)C(c3ccccc3)NC3=C(CCC3)C12C#N` (stereo unspecified)?
HCMV inh: -37; HCV inh: 2%; SARS PLP yeast: -4%; FMDV inh: -5%; Lassa entry inh: 1%; Marburg entry inh: -8%

Results for Cc1c(O)c2c3c(cccc3c1O)C(=O)N(c1ccccc1)C2=O ?
HCMV inh: inconclusive; HCV inh: inconclusive; SARS PLP yeast: -33%; FMDV inh: 22µM*; Lassa entry inh: -17%; Marburg entry inh: -38%

How did C=CCOc1ccc(/C(O)=C2\C(=O)C(=O)N(CCCN3CCOCC3)[C@H]2c2ccc(OC)cc2)cc1 do in these assays?
Marburg entry inh: 15%

Results for Cc1ccc2c(c1)-c1cc(C)nn1C(c1sccc1C)N2 (stereo unspecified) ?
HCMV inh: inconclusive; HCV inh: 4µM*; SARS PLP yeast: -22%; FMDV inh: 13%; Lassa entry inh: 15%; Marburg entry inh: 3%

What do the screens show for `NC(=O)CCC(=O)N1CCCC(C(=O)c2ccc(C(F)(F)F)cc2)C1` (stereo unspecified)?
HCMV inh: -21; HCV inh: -4%; SARS PLP yeast: 12%; FMDV inh: -21%
